Test results reported in PubChem BioAssay.
Values joined by “and” are separate entries in the source; they are usually repeats but may differ in a detail not shown here. Equal values may be shown once. Active and inactive are the calls of the source.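 How the source made its calls, unless noted: active means normalized viability below 100% at a tested concentration; inactive means the rest.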

What was measured:
[1] = stimulators of nuclear beta-catenin in C2C12, primary screen, imaging, WNT3A-conditioned medium, mouse C2C12, NPC library (AID 1117326; in the data active means nuclear beta-catenin stimulation mostly above about 4.2%, no sharp cut-off; inactive means mostly below about 10%); conditions: stronger effect = higher value
[2] = stimulators of insulin release from INS-1E, primary screen, cell-based, 5 mM glucose, NPC library (AID 1117329;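 active means compound raises insulin release from rat beta cells at 5 mM glucose, no numeric limit stated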); conditions: rat INS-1E insulin secretion, at 10 µM, stronger effect = higher value
[3] = growth inhibition of GSK3B-pretreated HCT116 cells – cell-based, CellTiter-Glo, 0.2 to 20 µM (AID 1117336;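 active means compounds lowering colon cancer cell viability after pretreatment blocking the GSK3B kinase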); conditions: HCT116 viability after GSK3B inhibitor, at 20 µM, stronger effect = higher value
[4] = inhibition of endothelial tube formation, primary screen, imaging, VEGF stimulated, CD31 staining, tube area, NPC library (AID 1117340;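 active means compound that reduces growth-factor-driven endothelial tube area in a mixed cell culture, no cutoff stated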); conditions: VEGF-stimulated ADSC/ECFC co-culture, at 10 µM, stronger effect = higher value
[5] = glucagon-like peptide 1 release enhancers, primary assay, NCI-H716 cell line, NPC library (AID 1117341;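 active means compound raises GLP1 secretion from the human gut endocrine cells, with no numeric limit stated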); conditions: NCI-H716 cells, at 10 µM, stronger effect = higher value
[6] = HCT116 colon cancer cell growth inhibition, primary screen, CellTiter-Glo luminescence, NPC library (AID 1117342;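 active means compounds that lower survival of HCT116 colon cancer cells in the luminescence readout, no numeric limit stated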); conditions: at 20 µM (top of the series)
[7] = CellTiter-Glo luminescent readout of SW480 viability loss, NPC library primary (AID 1117343;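 active means compounds that lower viability of the colon cancer cells in the luminescence readout, with no numeric limit stated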); conditions: CellTiter-Glo luminescence; at 20 µM (top of the series) unless noted
[8] = decreased DLD-1 cellular survival, CellTiter-Glo luminescent readout, NPC compound collection, primary HTS (AID 1117346;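 active means compounds that lower survival of DLD-1 colon cancer cells in the luminescence readout, no cutoff given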); conditions: DLD-1 viability, CellTiter-Glo luminescence; at 20 µM (top of the series)
[9] = sensitizers of A549 cells to miR-34 induction, primary screen, imaging, A549 dox-inducible miR-34, nuclei and caspase counts (AID 1347080;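 active means compounds whose cell count with miR-34 switched on is under 0.7 times the count with it off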); conditions: A549 miR-34 inducible, Hoechst nuclei count, 48 h
[10] = phospholipid biosynthesis inhibitors in animal cells, primary screen, cell-based, LOPAC library, screen 4 (AID 1347384; call rule not given here); conditions: phospholipid biosynthesis inhibition screen, at 10 µM
[11] = viability rescue of complex I mutant cybrids, primary screen, cell-based, galactose medium, ATP luminescence (AID 1645843;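 active means z-score of at least 1.8 in each of two replicates, scored against plate mean and spread of sample wells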;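 further: positive z means more ATP and so rescue of galactose-driven cybrid death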); conditions: complex I mutant cybrid cells, 72 h, stronger effect = higher value
[12] = survival rescue of mitochondrial mutant cells in low glucose, primary screen, MELAS cybrids, Rieske KO mouse fibroblasts, CellTiter-Glo (AID 1508586;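 active means mean z-score across replicates of 1.96 or higher in either the MELAS or the Rieske mutant cell line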;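 further: z relative to plate mean and SD of compound and empty wells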)
[13] = ovarian cancer cell viability with rucaparib, profiling panel, oncology-focused library, rucaparib conditional (AID 1508598); conditions: patient-derived ovarian cancer cells, CellTiter-Glo viability, 144 h, stronger effect = lower value
[14] = liver-stage malaria parasite growth inhibition, primary screen, cell-based, HepG2, luciferase luminescence, HepG2 viability (AID 624349; in the data active means parasite load remaining mostly below about 12%, no sharp cut-off; inactive means mostly above about 10%;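 further: 100% = mean of DMSO negative control wells on the same plate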); conditions: P. berghei liver stage in HepG2, luciferase luminescence, concentration not given here; parasite load remaining: stronger effect = lower value; viability: measured here: HepG2 viability without parasites
[15] = stronger effect = lower value, cell number ratio, induced over uninduced
[16] = measured here: relative caspase fold change +Dox/-Dox
[17] = measured here: total cells with miR-34 induction, stronger effect = lower value
[18] = measured here: total cells without miR-34 induction
[19] = MELAS cybrid survival, CellTiter-Glo 48 h, stronger effect = higher value
[20] = Rieske KO mouse fibroblast survival, CellTiter-Glo 72 h

CCC(=O)c1ccc2c(c1)N(CCCN(C)C)c1ccccc1S2
1900: cell count [9, 17]
2180: cell count [9, 18]
inactive: nuclear beta-catenin stimulation ([1]; at 10 µM) 0.3% | viability decrease [3] 24.5% | GLP1 secretion stimulation [5] -2.4% | inhibition of viability [6] 46.9% | viability decrease (inhibition) [8] 20.4% | fold change [9, 15] 0.872 | outcome [10] | z-score [11] -1.19
-0.2%: nuclear beta-catenin stimulation ([1]; stimulation, at 2 µM)
0.831: fold change [9, 16]
active: insulin secretion stimulation [2] 33.8% | tube area decrease [4] 48.9% | viability decrease (inhibition) [7] 65.1%

Nc1cccc2c1CN(C1CCC(=O)NC1=O)C2=O (stereo not given)
inactive: nuclear beta-catenin stimulation ([1]; at 10 µM) 2% | insulin secretion stimulation [2] 1.3% | viability decrease [3] 0% | tube area decrease [4] -3.8% | GLP1 secretion stimulation [5] 0% | inhibition of viability [6] -8.6% | viability decrease (inhibition) [7] -19.5% | viability decrease (inhibition) [8] 1.2% | fold change [9, 15] 1.01 | z-score [12, 19] -0.434 | viability ([13]; at 0.000305 µM, OCI-C5x cells, with rucaparib 10 µM, 100% = cells with rucaparib alone) 116% | viability ([13]; at 0.000305 µM, OCI-C5x cells, without rucaparib) 116% | viability ([13]; at 0.000305 µM, OCI-P5x cells, with rucaparib 20 µM, 100% = cells with rucaparib alone) 126% | viability ([13]; at 0.000305 µM, OCI-P5x cells, without rucaparib) 106% | viability ([13]; at 0.00122 µM, OCI-C5x cells, with rucaparib 10 µM, 100% = cells with rucaparib alone) 122% | viability ([13]; at 0.00122 µM, OCI-C5x cells, without rucaparib) 116% | viability ([13]; at 0.00122 µM, OCI-P5x cells, with rucaparib 20 µM, 100% = cells with rucaparib alone) 130% | viability ([13]; at 0.00122 µM, OCI-P5x cells, without rucaparib) 105% | viability ([13]; at 0.00488 µM, OCI-C5x cells, with rucaparib 10 µM, 100% = cells with rucaparib alone) 126% | viability ([13]; at 0.00488 µM, OCI-C5x cells, without rucaparib) 115% | viability ([13]; at 0.00488 µM, OCI-P5x cells, with rucaparib 20 µM, 100% = cells with rucaparib alone) 123% | viability ([13]; at 0.0195 µM, OCI-C5x cells, with rucaparib 10 µM, 100% = cells with rucaparib alone) 113% | viability ([13]; at 0.0195 µM, OCI-C5x cells, without rucaparib) 114% | viability ([13]; at 0.0195 µM, OCI-P5x cells, with rucaparib 20 µM, 100% = cells with rucaparib alone) 125% | viability ([13]; at 0.0195 µM, OCI-P5x cells, without rucaparib) 107% | viability ([13]; at 0.0781 µM, OCI-C5x cells, with rucaparib 10 µM, 100% = cells with rucaparib alone) 120% | viability ([13]; at 0.0781 µM, OCI-C5x cells, without rucaparib) 132% | viability ([13]; at 0.0781 µM, OCI-P5x cells, with rucaparib 20 µM, 100% = cells with rucaparib alone) 133% | viability ([13]; at 0.0781 µM, OCI-P5x cells, without rucaparib) 109% | viability ([13]; at 0.313 µM, OCI-C5x cells, with rucaparib 10 µM, 100% = cells with rucaparib alone) 118% | viability ([13]; at 0.313 µM, OCI-C5x cells, without rucaparib) 117% | viability ([13]; at 0.313 µM, OCI-P5x cells, with rucaparib 20 µM, 100% = cells with rucaparib alone) 129% | viability ([13]; at 0.313 µM, OCI-P5x cells, without rucaparib) 109% | viability ([13]; at 1.25 µM, OCI-C5x cells, with rucaparib 10 µM, 100% = cells with rucaparib alone) 121% | viability ([13]; at 1.25 µM, OCI-C5x cells, without rucaparib) 119% | viability ([13]; at 1.25 µM, OCI-P5x cells, with rucaparib 20 µM, 100% = cells with rucaparib alone) 114% | viability ([13]; at 1.25 µM, OCI-P5x cells, without rucaparib) 103% | viability ([13]; at 5 µM, OCI-C5x cells, with rucaparib 10 µM, 100% = cells with rucaparib alone) 115% | viability ([13]; at 5 µM, OCI-C5x cells, without rucaparib) 117% | viability ([13]; at 5 µM, OCI-P5x cells, with rucaparib 20 µM, 100% = cells with rucaparib alone) 132% | viability ([13]; at 5 µM, OCI-P5x cells, without rucaparib) 110%
0.954: fold change [9, 16]
active: viability ([13]; at 0.00488 µM, OCI-P5x cells, without rucaparib) 95.9%
0.686: z-score [12, 20]
8190: cell count [9, 18]
8240: cell count [9, 17]
0.3%: nuclear beta-catenin stimulation ([1]; stimulation, at 2 µM)

O=c1[nH]c(=O)n([C@H]2C[C@H](O)[C@@H](CO)O2)cc1Br
7520: cell count [9, 17]
-1.1%: nuclear beta-catenin stimulation ([1]; stimulation, at 2 µM)
9790: cell count [9, 18]
inactive: nuclear beta-catenin stimulation ([1]; at 10 µM) 0.6% | insulin secretion stimulation [2] 0.6% | viability decrease [3] 17.6% | GLP1 secretion stimulation [5] 0.6% | inhibition of viability [6] 14.8% | viability decrease (inhibition) [7] 18.4% | viability decrease (inhibition) [8] 34.2% | fold change [9, 15] 0.769 | outcome [10]
2.25: fold change [9, 16]
active: tube area decrease [4] 54.6% | z-score [11] 5.63

OCCN1CCN(CCCN2c3ccccc3C=Cc3ccccc32)CC1
-0.132: z-score [12, 20]
2.29: fold change [9, 16]
1.3%: nuclear beta-catenin stimulation ([1]; stimulation, at 2 µM)
8600: cell count [9, 17]
active: inhibition of viability [6] 56.9% | viability decrease (inhibition) [7] 80.2%
8590: cell count [9, 18]
inactive: nuclear beta-catenin stimulation ([1]; at 10 µM) -0.5% | insulin secretion stimulation [2] 13.8% | viability decrease [3] 5.9% | tube area decrease [4] 15% | GLP1 secretion stimulation [5] 2% | viability decrease (inhibition) [8] 37.9% | fold change [9, 15] 1 | outcome [10] | z-score [12, 19] -0.305 | z-score [11] -0.685

CCNC(=O)N1CCN(CCCC(c2ccc(F)cc2)c2ccc(F)cc2)CC1
1.62: fold change [9, 16]
-1.1%: nuclear beta-catenin stimulation ([1]; stimulation, at 2 µM)
6940: cell count [9, 18]
6860: cell count [9, 17]
inactive: nuclear beta-catenin stimulation ([1]; at 10 µM) 0.3% | insulin secretion stimulation [2] 1.1% | tube area decrease [4] 17.1% | GLP1 secretion stimulation [5] 7.1% | fold change [9, 15] 0.987 | outcome [10] | z-score [11] -1.42
active: viability decrease [3] 50.7% | inhibition of viability [6] 85.2% | viability decrease (inhibition) [7] 119% | viability decrease (inhibition) [8] 57.7%

CC1=C(CC(=O)O)c2cc(F)ccc2/C1=C\c1ccc(S(C)(=O)=O)cc1
inactive: nuclear beta-catenin stimulation ([1]; at 10 µM) 0.1% | insulin secretion stimulation [2] -1.1% | viability decrease [3] 39.5% | tube area decrease [4] 7.6% | GLP1 secretion stimulation [5] -0.4% | fold change [9, 15] 0.998 | outcome [10] | z-score [11] 0.795
-0.8%: nuclear beta-catenin stimulation ([1]; stimulation, at 2 µM)
9260: cell count [9, 18]
active: inhibition of viability [6] 66.3% | viability decrease (inhibition) [7] 88.7% | viability decrease (inhibition) [8] 90.1%
9240: cell count [9, 17]
1.86: fold change [9, 16]

O=C(O)CN(CCOCCOCCN(CC(=O)O)CC(=O)O)CC(=O)O
1.12: fold change [9, 16]
inactive: nuclear beta-catenin stimulation ([1]; at 10 µM) 0% | insulin secretion stimulation [2] 1.45% | viability decrease [3] 16.3% | tube area decrease [4] 6.4% | GLP1 secretion stimulation [5] 1.8% | inhibition of viability [6] 5.2% | viability decrease (inhibition) [7] -13.8% | viability decrease (inhibition) [8] 1.8% | fold change [9, 15] 0.942 | outcome [10] | z-score [11] 0.34
9820: cell count [9, 17]
0%: nuclear beta-catenin stimulation ([1]; stimulation, at 2 µM)
10400: cell count [9, 18]

OCCN1CCN(CC/C=C2/c3ccccc3Sc3ccc(C(F)(F)F)cc32)CC1
6310: cell count [9, 18]
14.5%: nuclear beta-catenin stimulation ([1]; stimulation, at 2 µM)
active: viability decrease [3] 120% | tube area decrease [4] 88.3% | GLP1 secretion stimulation [5] 69.1% | inhibition of viability [6] 126% | viability decrease (inhibition) [7] 167% | viability decrease (inhibition) [8] 102%
6940: cell count [9, 17]
1.38: fold change [9, 16]
81%: viability [14]
inactive: parasite load remaining [14] 69.9% | nuclear beta-catenin stimulation ([1]; at 10 µM) -1.3% | insulin secretion stimulation [2] 10.7% | fold change [9, 15] 1.1 | outcome [10] | z-score [11] -1.04

Cc1nc2c([nH]1)c(=O)n(C)c(=O)n2Cc1ccco1
184%: viability [14]
-0.9%: nuclear beta-catenin stimulation ([1]; stimulation, at 2 µM)
inactive: parasite load remaining [14] 89.1% | nuclear beta-catenin stimulation ([1]; at 10 µM) -1.1% | insulin secretion stimulation [2] 5.4% | viability decrease [3] 4.7% | tube area decrease [4] -13.8% | GLP1 secretion stimulation [5] 2.9% | inhibition of viability [6] 4.7% | viability decrease (inhibition) [7] 11.9% | viability decrease (inhibition) [8] 11.1% | fold change [9, 15] 0.936 and 0.904 | outcome [10] | z-score [12, 19] 0.342 | z-score [11] 0.455 and 1.9
10100 and 8410: cell count [9, 17]
-0.476: z-score [12, 20]
1.31 and 1.1: fold change [9, 16]
10800 and 9310: cell count [9, 18]
